# Experimental data reported in PMC7862700, “An all-to-all approach to the identification of sequence-specific readers for epigenetic DNA modifications on cytosine”.
# Tests used:
# Experiment in all cases: DAPPL (digital affinity profiling via proximity ligation, sequencing); 10 mM Tris-HCl pH 7.5, 50 mM NaCl, 1 mM DTT, 4% glycerol, room temperature, 30 min; GST-TFs on glutathione beads, 16-mer random dsDNA library, 0.1% formaldehyde crosslink after washing; high values mean tight binding
# Conditions in all cases: protein: recombinant; tags: N-terminal GST; dsDNA, one strand shown
# FLI1 = target: T1, FLI1 (Homo sapiens, UniProt Q01543 1-452)
# T1 sequence: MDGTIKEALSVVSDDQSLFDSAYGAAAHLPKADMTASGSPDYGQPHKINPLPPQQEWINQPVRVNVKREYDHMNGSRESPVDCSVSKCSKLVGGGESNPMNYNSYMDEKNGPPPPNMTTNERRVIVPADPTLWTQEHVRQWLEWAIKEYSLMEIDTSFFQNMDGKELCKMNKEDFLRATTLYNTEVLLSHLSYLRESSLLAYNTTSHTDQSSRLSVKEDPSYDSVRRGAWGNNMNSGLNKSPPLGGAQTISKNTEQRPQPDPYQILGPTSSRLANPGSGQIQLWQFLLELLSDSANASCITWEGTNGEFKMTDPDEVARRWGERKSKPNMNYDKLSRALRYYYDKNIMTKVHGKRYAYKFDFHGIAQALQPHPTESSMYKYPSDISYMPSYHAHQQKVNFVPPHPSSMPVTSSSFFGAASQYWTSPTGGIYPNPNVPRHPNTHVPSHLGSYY
# Method in brief: (§1)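 Human transcription factors carrying a GST fusion were produced in yeast, bound to glutathione beads, tagged with DNA barcodes and pooled together with a tag-only sample. Each pool was held with 200 nmole of a random double-stranded 16-mer DNA library in Tris/NaCl/DTT/glycerol buffer for 30 min at room temperature, then washed, crosslinked in 0.1% formaldehyde, proximity-ligated with BsaI/T4 ligase (1 h, 37 °C), PCR-amplified and sequenced on an Illumina NextSeq500. Binding signal is the read frequency of each hexamer for a given factor divided by its frequency in the tag-only sample.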
# ELK1 = target: T2, ELK1 (Homo sapiens, UniProt P19419 1-428)
# T2 sequence: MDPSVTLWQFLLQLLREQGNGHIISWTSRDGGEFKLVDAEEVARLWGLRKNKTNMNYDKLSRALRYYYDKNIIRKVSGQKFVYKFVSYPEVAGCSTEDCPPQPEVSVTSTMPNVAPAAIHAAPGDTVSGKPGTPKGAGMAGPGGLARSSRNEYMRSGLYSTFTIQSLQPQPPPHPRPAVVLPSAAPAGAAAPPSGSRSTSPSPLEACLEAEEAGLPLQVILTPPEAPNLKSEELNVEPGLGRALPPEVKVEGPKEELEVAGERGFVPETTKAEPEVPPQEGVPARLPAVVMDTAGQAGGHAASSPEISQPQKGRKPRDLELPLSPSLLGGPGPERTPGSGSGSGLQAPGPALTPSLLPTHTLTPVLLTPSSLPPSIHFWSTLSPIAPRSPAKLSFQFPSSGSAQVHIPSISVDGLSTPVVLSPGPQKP
# Method in brief: as §1
# GABPA = target: T3, GABPA (Homo sapiens, UniProt Q06546 1-454)
# T3 sequence: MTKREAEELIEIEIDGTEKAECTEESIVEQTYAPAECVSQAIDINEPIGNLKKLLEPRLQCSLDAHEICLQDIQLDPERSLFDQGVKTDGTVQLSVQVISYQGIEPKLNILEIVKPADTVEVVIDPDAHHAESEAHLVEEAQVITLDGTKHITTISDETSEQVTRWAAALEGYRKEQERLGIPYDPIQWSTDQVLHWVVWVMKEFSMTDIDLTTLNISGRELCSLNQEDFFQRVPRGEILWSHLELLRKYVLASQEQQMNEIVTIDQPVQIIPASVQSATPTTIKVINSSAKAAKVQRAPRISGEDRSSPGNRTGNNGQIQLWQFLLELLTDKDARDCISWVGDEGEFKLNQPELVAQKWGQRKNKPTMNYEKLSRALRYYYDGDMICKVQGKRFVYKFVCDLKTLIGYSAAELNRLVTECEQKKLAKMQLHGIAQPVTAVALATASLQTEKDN
# Method in brief: as §1
# ERG = target: T4, ERG (Homo sapiens, UniProt P11308 1-479)
# T4 sequence: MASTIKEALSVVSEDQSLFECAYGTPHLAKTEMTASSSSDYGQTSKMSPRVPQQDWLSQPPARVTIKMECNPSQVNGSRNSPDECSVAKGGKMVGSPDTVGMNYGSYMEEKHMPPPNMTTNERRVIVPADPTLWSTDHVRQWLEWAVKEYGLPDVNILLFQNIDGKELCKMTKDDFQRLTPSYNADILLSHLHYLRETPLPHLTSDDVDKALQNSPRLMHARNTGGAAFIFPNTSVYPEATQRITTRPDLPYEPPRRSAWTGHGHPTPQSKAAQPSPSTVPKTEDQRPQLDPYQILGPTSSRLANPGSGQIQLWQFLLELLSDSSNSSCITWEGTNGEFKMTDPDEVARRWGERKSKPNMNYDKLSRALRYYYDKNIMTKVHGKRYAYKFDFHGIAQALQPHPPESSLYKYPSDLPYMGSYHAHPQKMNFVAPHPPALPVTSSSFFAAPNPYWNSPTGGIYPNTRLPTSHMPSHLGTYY
# Method in brief: as §1
# ELF1 = ELF1 (Homo sapiens, UniProt P32519 1-619)
# ELF1, sequence (P32519 whole entry): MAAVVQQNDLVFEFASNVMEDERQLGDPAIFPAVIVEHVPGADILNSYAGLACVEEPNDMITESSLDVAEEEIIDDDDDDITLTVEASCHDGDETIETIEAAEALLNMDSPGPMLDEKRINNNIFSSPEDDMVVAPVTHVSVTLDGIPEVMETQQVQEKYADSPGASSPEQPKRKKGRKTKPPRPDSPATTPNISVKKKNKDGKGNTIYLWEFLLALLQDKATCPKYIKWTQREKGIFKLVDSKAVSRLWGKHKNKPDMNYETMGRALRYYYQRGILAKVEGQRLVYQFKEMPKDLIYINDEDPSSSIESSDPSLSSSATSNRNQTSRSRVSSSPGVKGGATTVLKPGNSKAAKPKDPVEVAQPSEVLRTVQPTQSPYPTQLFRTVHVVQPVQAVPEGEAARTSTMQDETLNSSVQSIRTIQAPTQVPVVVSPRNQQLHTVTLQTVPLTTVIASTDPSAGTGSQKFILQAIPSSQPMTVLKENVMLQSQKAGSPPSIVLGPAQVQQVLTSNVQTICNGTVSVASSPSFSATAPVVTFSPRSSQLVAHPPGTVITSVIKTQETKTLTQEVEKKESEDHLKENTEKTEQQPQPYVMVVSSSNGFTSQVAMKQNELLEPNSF
# Method in brief: as §1
# EHF = target: T5, EHF (Homo sapiens, UniProt Q9NZC4 1-300)
# T5 sequence: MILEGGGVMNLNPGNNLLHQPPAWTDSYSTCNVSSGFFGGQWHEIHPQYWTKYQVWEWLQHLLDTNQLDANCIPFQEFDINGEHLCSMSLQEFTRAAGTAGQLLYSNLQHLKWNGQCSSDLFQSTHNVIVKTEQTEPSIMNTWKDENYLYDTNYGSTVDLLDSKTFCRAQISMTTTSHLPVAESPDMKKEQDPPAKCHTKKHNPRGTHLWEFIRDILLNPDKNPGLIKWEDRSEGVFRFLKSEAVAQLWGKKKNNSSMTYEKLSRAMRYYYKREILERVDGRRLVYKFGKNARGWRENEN
# Method in brief: as §1
# SPI1 = SPI1 (Homo sapiens, UniProt P17947 1-270)
# Method in brief: as §1
# SPIB = SPIB (Homo sapiens, UniProt Q01892 1-262)
# SPIB, sequence (Q01892 whole entry): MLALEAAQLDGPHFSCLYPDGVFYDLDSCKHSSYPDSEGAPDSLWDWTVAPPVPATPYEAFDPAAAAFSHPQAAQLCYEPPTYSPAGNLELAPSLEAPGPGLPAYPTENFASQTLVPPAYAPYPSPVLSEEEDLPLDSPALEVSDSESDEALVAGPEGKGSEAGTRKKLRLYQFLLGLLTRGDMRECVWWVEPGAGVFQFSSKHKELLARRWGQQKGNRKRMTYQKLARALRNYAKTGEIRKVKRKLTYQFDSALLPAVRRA
# Method in brief: as §1
# ELK3 = target: T6, ELK3 (Homo sapiens, UniProt P41970 1-407)
# T6 sequence: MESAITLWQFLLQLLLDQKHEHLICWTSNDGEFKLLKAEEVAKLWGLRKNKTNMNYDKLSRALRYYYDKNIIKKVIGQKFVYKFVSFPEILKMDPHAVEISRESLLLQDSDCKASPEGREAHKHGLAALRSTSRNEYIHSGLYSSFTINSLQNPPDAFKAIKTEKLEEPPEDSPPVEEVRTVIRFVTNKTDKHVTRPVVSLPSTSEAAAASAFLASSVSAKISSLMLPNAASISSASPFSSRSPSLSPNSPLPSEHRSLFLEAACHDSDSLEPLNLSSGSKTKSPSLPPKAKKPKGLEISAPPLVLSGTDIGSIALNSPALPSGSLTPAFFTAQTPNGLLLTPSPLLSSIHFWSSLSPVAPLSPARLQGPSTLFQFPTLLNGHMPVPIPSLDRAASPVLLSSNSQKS
# Method in brief: as §1
Sequence,binding signal (FLI1),binding signal (ELK1),binding signal (GABPA),binding signal (ERG),binding signal (ELF1),binding signal (EHF),binding signal (SPI1),binding signal (SPIB),binding signal (ELK3)
CTCCCC,"1.44 fold enrichment (6-mer frequency, TF over GST control)","1.31 fold enrichment (6-mer frequency, TF over GST control)","1.41 fold enrichment (6-mer frequency, TF over GST control)","1.45 fold enrichment (6-mer frequency, TF over GST control)","1.45 fold enrichment (6-mer frequency, TF over GST control)","1.56 fold enrichment (6-mer frequency, TF over GST control)","1.3 fold enrichment (6-mer frequency, TF over GST control)","1.38 fold enrichment (6-mer frequency, TF over GST control)","1.4 fold enrichment (6-mer frequency, TF over GST control)"
ACTATG,"1.23 fold enrichment (6-mer frequency, TF over GST control)","1.28 fold enrichment (6-mer frequency, TF over GST control)","1.37 fold enrichment (6-mer frequency, TF over GST control)","1.19 fold enrichment (6-mer frequency, TF over GST control)","1.21 fold enrichment (6-mer frequency, TF over GST control)","1.25 fold enrichment (6-mer frequency, TF over GST control)","1.14 fold enrichment (6-mer frequency, TF over GST control)","1.31 fold enrichment (6-mer frequency, TF over GST control)","1.2 fold enrichment (6-mer frequency, TF over GST control)"
CTAACA,"1.28 fold enrichment (6-mer frequency, TF over GST control)","1.24 fold enrichment (6-mer frequency, TF over GST control)","1.16 fold enrichment (6-mer frequency, TF over GST control)","1.21 fold enrichment (6-mer frequency, TF over GST control)","1.25 fold enrichment (6-mer frequency, TF over GST control)","1.21 fold enrichment (6-mer frequency, TF over GST control)","1.24 fold enrichment (6-mer frequency, TF over GST control)","1.17 fold enrichment (6-mer frequency, TF over GST control)","1.15 fold enrichment (6-mer frequency, TF over GST control)"
ATCCCT,"1.35 fold enrichment (6-mer frequency, TF over GST control)","1.28 fold enrichment (6-mer frequency, TF over GST control)","1.22 fold enrichment (6-mer frequency, TF over GST control)","1.24 fold enrichment (6-mer frequency, TF over GST control)","1.31 fold enrichment (6-mer frequency, TF over GST control)","1.22 fold enrichment (6-mer frequency, TF over GST control)","1.16 fold enrichment (6-mer frequency, TF over GST control)","1.27 fold enrichment (6-mer frequency, TF over GST control)","1.12 fold enrichment (6-mer frequency, TF over GST control)"
ACGCTT,"1.4 fold enrichment (6-mer frequency, TF over GST control)","1.34 fold enrichment (6-mer frequency, TF over GST control)","1.37 fold enrichment (6-mer frequency, TF over GST control)","1.33 fold enrichment (6-mer frequency, TF over GST control)","1.37 fold enrichment (6-mer frequency, TF over GST control)","1.35 fold enrichment (6-mer frequency, TF over GST control)","1.23 fold enrichment (6-mer frequency, TF over GST control)","1.5 fold enrichment (6-mer frequency, TF over GST control)","1.44 fold enrichment (6-mer frequency, TF over GST control)"
CTGTCT,"1.35 fold enrichment (6-mer frequency, TF over GST control)","1.3 fold enrichment (6-mer frequency, TF over GST control)","1.31 fold enrichment (6-mer frequency, TF over GST control)","1.46 fold enrichment (6-mer frequency, TF over GST control)","1.35 fold enrichment (6-mer frequency, TF over GST control)","1.35 fold enrichment (6-mer frequency, TF over GST control)","1.33 fold enrichment (6-mer frequency, TF over GST control)","1.3 fold enrichment (6-mer frequency, TF over GST control)","1.62 fold enrichment (6-mer frequency, TF over GST control)"
CTCTTA,"1.35 fold enrichment (6-mer frequency, TF over GST control)","1.4 fold enrichment (6-mer frequency, TF over GST control)","1.45 fold enrichment (6-mer frequency, TF over GST control)","1.27 fold enrichment (6-mer frequency, TF over GST control)","1.51 fold enrichment (6-mer frequency, TF over GST control)","1.23 fold enrichment (6-mer frequency, TF over GST control)","1.4 fold enrichment (6-mer frequency, TF over GST control)","1.32 fold enrichment (6-mer frequency, TF over GST control)","1.36 fold enrichment (6-mer frequency, TF over GST control)"
CTCTTG,"1.4 fold enrichment (6-mer frequency, TF over GST control)","1.33 fold enrichment (6-mer frequency, TF over GST control)","1.41 fold enrichment (6-mer frequency, TF over GST control)","1.29 fold enrichment (6-mer frequency, TF over GST control)","1.36 fold enrichment (6-mer frequency, TF over GST control)","1.3 fold enrichment (6-mer frequency, TF over GST control)","1.3 fold enrichment (6-mer frequency, TF over GST control)","1.43 fold enrichment (6-mer frequency, TF over GST control)","1.53 fold enrichment (6-mer frequency, TF over GST control)"
